Columns and labels:
Assay in all cases: thermal shift delta Tm vs DMSO control; higher = stronger stabilization (binding)
Details in all cases: 12.5 µM; protein concentration 2 µM
[1] = test system: LOC_OS01G01410-cb001
Outline: (§1)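 Purified, E. coli-expressed rice kinase domain constructs were tested by differential scanning fluorimetry in 96-well plates: 19.5 μl of 2 μM kinase in 100 mM potassium phosphate pH 7.5, 150 mM NaCl, 10% glycerol, 5 × SYPRO Orange, plus compound in DMSO. Fluorescence was read from 25°C to 95°C at 0.05°C/s. Melting temperatures came from Boltzmann fits, and the shift is the triplicate mean relative to protein with DMSO alone.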

[2] = test system: LOC_OS01G02750-cb003
Outline: as §1

[3] = test system: LOC_OS01G10900-cb004
Outline: as §1

[4] = test system: LOC_OS01G13800-cb001
Outline: as §1

[5] = test system: LOC_OS01G14860-cb001
Outline: as §1

[6] = test system: LOC_OS01G21960-cb002
Outline: as §1

[7] = test system: LOC_OS01G39600-cb002
Outline: as §1

[8] = test system: LOC_OS01G48390-cb002
Outline: as §1

[9] = test system: LOC_OS01G51400-cb002
Outline: as §1

[10] = test system: T1, LOC_OS01G52050-cb004
T1 sequence (whole entry): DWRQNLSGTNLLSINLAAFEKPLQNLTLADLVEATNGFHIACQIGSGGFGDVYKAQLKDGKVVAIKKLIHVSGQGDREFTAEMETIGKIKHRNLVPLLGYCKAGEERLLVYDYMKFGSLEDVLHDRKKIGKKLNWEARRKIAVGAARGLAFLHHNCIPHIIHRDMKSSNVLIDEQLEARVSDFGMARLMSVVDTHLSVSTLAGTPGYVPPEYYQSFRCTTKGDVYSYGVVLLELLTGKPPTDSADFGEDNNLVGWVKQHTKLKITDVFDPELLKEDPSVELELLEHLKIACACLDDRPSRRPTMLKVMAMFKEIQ
Outline: as §1

[11] = test system: LOC_OS01G57100-cb003
Outline: as §1

[12] = test system: LOC_OS01G60330-cb001
Outline: as §1

[13] = test system: LOC_OS01G60700-cb002
Outline: as §1

[14] = test system: LOC_OS01G63280-cb003
Outline: as §1

[15] = test system: LOC_OS01G67340-cb003
Outline: as §1

[16] = test system: LOC_OS01G70970-cb002
Outline: as §1

[17] = test system: LOC_OS02G07810-cb001
Outline: as §1

[18] = test system: LOC_OS02G08530-cb003
Outline: as §1

[19] = test system: LOC_OS02G14120-cb001
Outline: as §1

[20] = test system: LOC_OS02G17970-cb001
Outline: as §1

Row | SMILES | thermal shift delta Tm [1] | thermal shift delta Tm [2] | thermal shift delta Tm [3] | thermal shift delta Tm [4] | thermal shift delta Tm [5] | thermal shift delta Tm [6] | thermal shift delta Tm [7] | thermal shift delta Tm [8] | thermal shift delta Tm [9] | thermal shift delta Tm [10] | thermal shift delta Tm [11] | thermal shift delta Tm [12] | thermal shift delta Tm [13] | thermal shift delta Tm [14] | thermal shift delta Tm [15] | thermal shift delta Tm [16] | thermal shift delta Tm [17] | thermal shift delta Tm [18] | thermal shift delta Tm [19] | thermal shift delta Tm [20]
1 | NC(=O)c1ncn([C@@H]2O[C@H](CO)[C@@H](O)[C@H]2O)c1N [AICAR (Acadesine)] | 0.45 °C | 1.18 °C | 0.56 °C | 0.52 °C | 0.07 °C | 0.94 °C | -0.35 °C | 0.6 °C | 0.32 °C | 0.33 °C | 1.35 °C | 0.61 °C | 0.92 °C | 0.73 °C | -0.25 °C | 0.13 °C | 1.21 °C | 0.52 °C | 0.21 °C | 0.71 °C
2 | Cc1c(NC(=O)c2ccc(C(C)(C)C)cc2)cccc1-c1cn(C)c(=O)c(Nc2ccc(C(=O)N3CCOCC3)cc2)n1 | 0.18 °C | 0.71 °C | -1.08 °C | 0.18 °C | -0.01 °C | 0.66 °C | 2.2 °C | 0.86 °C | 0.2 °C | -0.23 °C | 1.59 °C | 0.51 °C | 1.36 °C | 0.36 °C | -0.03 °C | 0.22 °C | 0.9 °C | 0.31 °C | 0 °C | 0.66 °C
3 | Cc1ncc(-c2ccnc(Nc3ccc(S(C)(=O)=O)cc3)n2)n1C(C)C | 2.46 °C | 2.34 °C | 0.85 °C | 0.21 °C | 7.5 °C | 2.32 °C | 2.92 °C | 0.66 °C | 0.48 °C | 4.34 °C | 1.7 °C | 2.38 °C | 1.21 °C | 4.42 °C | 1.74 °C | 1.45 °C | 1.42 °C | 2.22 °C | 5.76 °C | 1.78 °C
4 | CCNc1nc(Nc2cc(F)c(C(=O)N3CCOCC3)cc2OC)ncc1C(F)(F)F | 0.11 °C | 0.63 °C | 0.25 °C | 0.11 °C | 1.18 °C | 0.79 °C | 0.15 °C | 0.72 °C | 0.2 °C | -0.2 °C | 0.61 °C | 1.21 °C | 0.71 °C | 0.15 °C | 0.32 °C | 0.73 °C | -0.04 °C | 1.3 °C | 0.5 °C | 0.54 °C
5 | Cc1cc(C(=O)Nc2nc3cccc(Cl)c3n2[C@@H]2CCCCN(C(=O)/C=C/CN(C)C)C2)ccn1 [Nazartinib (EGF816, NVS-816)] | 1.02 °C | 1.36 °C | 1.4 °C | 0.82 °C | 1.27 °C | 1.25 °C | 0.83 °C | 0.78 °C | 0.04 °C | 0.96 °C | 1.05 °C | 1.72 °C | 1.17 °C | 0.35 °C | 1.06 °C | 0.93 °C | 0.98 °C | 2.18 °C | 1.69 °C | 1.28 °C
6 | O=c1nc(N2CCOCC2)oc2c(-c3cccc4c3sc3ccccc34)cccc12 | 0.12 °C | -0.86 °C | 3.3 °C | -0.44 °C | 0.6 °C | 0.45 °C | -0.5 °C | 0.27 °C | -0.4 °C | 1.17 °C | 1.63 °C | -0.13 °C | -0.9 °C | -1.32 °C | -1.09 °C | -0.38 °C | -1.31 °C | 0.23 °C | 0.11 °C | -0.76 °C
7 | O=C(O)c1ccc2c3c1cccc3c(=O)n1c3ccccc3nc21 | 3.12 °C | 0.97 °C | 0.69 °C | 0.32 °C | 1.4 °C | 0.71 °C | 0.62 °C | 0.91 °C | 0 °C | 1.18 °C | 1.73 °C | 3.73 °C | 1 °C | 0.76 °C | 1 °C | 0.87 °C | 0.5 °C | 0.93 °C | 3.53 °C | 0.44 °C
8 | Oc1cc(O)cc(/C=C/c2ccc(O)c(O)c2)c1 [Piceatannol] | 1.39 °C | 1.52 °C | 0.74 °C | 1 °C | 1.02 °C | -0.47 °C | 1.51 °C | 1.02 °C | 0.39 °C | 1.1 °C | -0.61 °C | 1.29 °C | 1.12 °C | 1.07 °C | 0.13 °C | 0.59 °C | 1.77 °C | 1.3 °C | 0.89 °C | 1.38 °C
9 | COc1cc2c(Oc3ccc4[nH]c(C)cc4c3F)ncnc2cc1OCCCN1CCCC1 [Cediranib (AZD2171)] | 0.9 °C | 0.39 °C | 0.21 °C | 0.33 °C | 0.26 °C | 0.39 °C | 0.22 °C | 0.63 °C | 0.05 °C | 0.09 °C | 0.31 °C | 1.14 °C | 0.79 °C | 0.02 °C | 0.06 °C | 0.42 °C | 0.2 °C | 0.41 °C | 0.33 °C | 0.26 °C
10 | CC(=O)Nc1cccc(-n2c(=O)n(C3CC3)c(=O)c3c(Nc4ccc(I)cc4F)n(C)c(=O)c(C)c32)c1 | 0.31 °C | 1.28 °C | 0.15 °C | 0.06 °C | 0.12 °C | 0.5 °C | -0.55 °C | 0.45 °C | 0 °C | 0.63 °C | 1.39 °C | 0.69 °C | 0.72 °C | 0.03 °C | -0.14 °C | 0.12 °C | 0.36 °C | 1.99 °C | 0.02 °C | -0.07 °C
11 | Cc1cc2c(F)c(Oc3ncnn4cc(OC[C@@H](C)OC(=O)[C@H](C)N)c(C)c34)ccc2[nH]1 | 1.74 °C | 0.78 °C | 0.61 °C | 0.4 °C | 0.52 °C | 0.54 °C | 0.75 °C | 0.96 °C | -0.47 °C | -0.05 °C | 2.01 °C | 2.03 °C | 1.53 °C | 0.53 °C | 0.06 °C | 0.49 °C | 0.41 °C | 0.78 °C | 0.99 °C | 0.23 °C
12 | CCS(=O)(=O)Nc1ccc2c(c1)/C(=C(/Nc1ccc(CN3CCCCC3)cc1)c1ccccc1)C(=O)N2 [Hesperadin] | 1.67 °C | 4.74 °C | 0.26 °C | -0.97 °C | 4.63 °C | 3.67 °C | 7.78 °C | 0.03 °C | 0.3 °C | 6.95 °C | 1.29 °C | 4.08 °C | 0.7 °C | 1.11 °C | 6.7 °C | 9.09 °C | 1.1 °C | 5.73 °C | 13 °C | 0.3 °C
13 | COc1cc(C(=O)N2CCC(N3CCN(C)CC3)CC2)ccc1Nc1ncc2c(n1)N(C)c1ccccc1C(=O)N2C | 0.19 °C | 0.47 °C | 2.12 °C | 0.41 °C | -0.08 °C | -0.12 °C | -0.15 °C | 0.42 °C | -0.06 °C | -0.4 °C | 0.21 °C | 0.56 °C | 0.5 °C | -0.2 °C | 0.17 °C | 0.15 °C | 0.46 °C | 1.92 °C | 1.72 °C | 0.35 °C

Source: the supplement of paper PMC9694430
